Experimental data: the supplement of paper PMC8877412
Counter-ions that a name gives are not always drawn. ± gives the uncertainty stated by the source.

Test system: NCC-PMP1-C1
Experiment: cell viability relative to DMSO control; higher = less growth inhibition
Conditions: 10 µM; 72 h
Experimental: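 NCC-PMP1-C1 pseudomyxoma peritonei cells were seeded in 384-well plates coated with Matrigel and MEF (1e4 cells). Viability was read after 72 h by CCK-8 and expressed as % of the DMSO control, mean ± SD of duplicates.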

Compound | cell viability
CC[C@H](Nc1ncnc2[nH]cnc12)c1nc2cccc(F)c2c(=O)n1-c1ccccc1 [CAL-101 (Idelalisib, GS-1101)] | 73.5 ± 9.8%
CO[C@H]1C[C@@H]2CC[C@@H](C)[C@@](O)(O2)C(=O)C(=O)N2CCCC[C@H]2C(=O)O[C@H]([C@H](C)C[C@@H]2CC[C@@H](OC(=O)C(C)(CO)CO)[C@H](OC)C2)CC(=O)[C@H](C)/C=C(\C)[C@@H](O)[C@@H](OC)C(=O)[C@H](C)C[C@H](C)/C=C/C=C/C=C/1C | 155 ± 67%
O=C(c1ccc(OCCN2CCCCC2)cc1)c1c(-c2ccc(O)cc2)sc2cc(O)ccc12 [Raloxifene HCl] | 92.9 ± 5.5%
O=[n+]1c(CBr)c(CBr)n([O-])c2ccccc21 [Conoidin A] | 112 ± 22%
COc1nc(N)nc2c1ncn2[C@@H]1O[C@H](CO)[C@@H](O)[C@@H]1O [Nelarabine] | 127 ± 21%
COc1cc2nccc(Oc3ccc(NC(=O)C4(C(=O)Nc5ccc(F)cc5)CC4)cc3)c2cc1OC | 48.9 ± 2.8%
CN(C)c1nc(N(C)C)nc(N(C)C)n1 [Altretamine] | 113 ± 7.4%
C[C@@]12C[C@@]3(O)O[C@@H](O1)[C@]1(COC(=O)c4ccccc4)[C@H]3C[C@@]12O[C@@H]1O[C@H](CO)[C@@H](O)[C@H](O)[C@H]1O [Paeoniflorin] | 78.6 ± 9%
COc1cc2nccc(Oc3ccc(NC(=O)Nc4cc(C)on4)c(Cl)c3)c2cc1OC [Tivozanib (AV-951)] | 60.7 ± 11%
C=CC(=O)Nc1cc(Nc2nccc(-c3cn(C)c4ccccc34)n2)c(OC)cc1N(C)CCN(C)C [Osimertinib (AZD9291)] | 4.44 ± 0.89%
CCS(=O)(=O)N1CCN(c2ccc(Nc3ncc(C(N)=O)c(NC4CC4)n3)cc2)CC1 | 71.8 ± 3.5%
CC(=O)Oc1ccccc1C(=O)O [Aspirin] | 110 ± 4.8%
O=C(O)C(=O)O.[NH-][C@@H]1CCCC[C@H]1[NH-].[Pt+2] [Oxaliplatin] | 103 ± 15%
CC(=O)O[C@H]1C(=O)[C@@]2(C)[C@H]([C@H](OC(=O)c3ccccc3)[C@]3(O)C[C@H](OC(=O)[C@H](O)[C@@H](NC(=O)c4ccccc4)c4ccccc4)C(C)=C1C3(C)C)[C@]1(OC(C)=O)CO[C@@H]1C[C@@H]2O [Paclitaxel] | 81.6 ± 12%
CCN(CC)CCOc1ccc(C(=C(Cl)c2ccccc2)c2ccccc2)cc1 [Clomifene citrate] | -6.65 ± 0.33%
C[C@]12CC[C@@H]3c4ccc(O)cc4C[C@@H](CCCCCCCCC[S+]([O-])CCCC(F)(F)C(F)(F)F)[C@H]3[C@@H]1CC[C@@H]2O (stereo not given in full) [Fulvestrant] | -7.846 ± 0.067%
Cc1ccc(NC(=O)c2ccc(CN3CC[C@H](N(C)C)C3)c(C(F)(F)F)c2)cc1Nc1nccc(-c2cncnc2)n1 [Bafetinib (INNO-406)] | 72.1 ± 3.7%
CO[C@H]1O[C@@H]2O[C@@]3(C)CC[C@H]4[C@H](C)CC[C@@H]([C@H]1C)[C@@]24OO3 [Artemether] | 105 ± 6.2%
C=C1C[C@@H]2CC[C@@]34C[C@H]5O[C@H]6[C@@H](O3)[C@H]3O[C@H](CC[C@@H]3O[C@H]6[C@H]5O4)CC(=O)C[C@@H]3[C@@H](OC)[C@@H](C[C@H](O)CN)O[C@H]3C[C@H]3O[C@@H](CC[C@@H]1O2)C[C@@H](C)C3=C [Eribulin] | 53.95 ± 0.3%
CCC(C)n1ncn(-c2ccc(N3CCN(c4ccc(OCC5COC(Cn6cncn6)(c6ccc(Cl)cc6Cl)O5)cc4)CC3)cc2)c1=O (stereo not given) [Itraconazole] | 81.9 ± 2.1%

Compound | cell viability
O=C(CCCCCCC(=O)Nc1ccccc1)NO [Vorinostat (SAHA, MK0683)] | 27.7 ± 2.2%
N#CC1(c2ccc(NC(=O)c3cccnc3NCc3ccncc3)cc2)CCCC1 [Apatinib] | 77.6 ± 9.1%
C#CCC(Cc1cnc2nc(N)nc(N)c2n1)c1ccc(C(=O)N[C@@H](CCC(=O)O)C(=O)O)cc1 (stereo not given in full) [Pralatrexate] | 104 ± 9.8%
C=CC(=O)Nc1cccc(Nc2nc(Nc3ccc(N4CCN(C(C)=O)CC4)cc3OC)ncc2C(F)(F)F)c1 [Rociletinib (CO-1686, AVL-301)] | 57.8 ± 3.1%
C=CC(=O)N1CCC(Oc2cc3c(Nc4ccc(Cl)c(Cl)c4F)ncnc3cc2OC)CC1 [Poziotinib (HM781-36B)] | 76.9 ± 8.5%
COc1cc2c(Oc3ccc(NC(=O)C4(C(=O)Nc5ccc(F)cc5)CC4)cc3F)ccnc2cc1OCCCN1CCOCC1 | 2.42 ± 1%
CCCCCOC(=O)Nc1nc(=O)n([C@@H]2O[C@H](C)[C@@H](O)[C@H]2O)cc1F [Capecitabine] | 98.9 ± 16%
O=P(O)(O)C(O)(Cn1ccnc1)P(=O)(O)O [Zoledronic Acid] | 109 ± 6%
C[C@H](NC(=O)Cc1cc(F)cc(F)c1)C(=O)N[C@H](C(=O)OC(C)(C)C)c1ccccc1 | 96.2 ± 2.6%
Cc1ccc(C(=O)Nc2ccc(CN3CCN(C)CC3)c(C(F)(F)F)c2)cc1C#Cc1cnc2cccnn12 | 1.8 ± 0.67%
Nc1cccc2c1C(=O)N(C1CCC(=O)NC1=O)C2=O (stereo not given) [Pomalidomide] | 99.2 ± 2.3%
Cc1cccc(N(C)C(=S)Oc2ccc3ccccc3c2)c1 [Tolnaftate] | 101 ± 19%
Cc1nc(NC(=O)N2CCC[C@H]2C(N)=O)sc1-c1ccnc(C(C)(C)C(F)(F)F)c1 [Alpelisib] | 56.6 ± 3%
O=C(CCBr)N1CCN(C(=O)CCBr)CC1 [Pipobroman-D8] | 84 ± 7.7%
C=C1c2cccc(O)c2C(O)=C2C(=O)[C@]3(O)C(O)=C(C(N)=O)C(=O)[C@@H](N(C)C)[C@@H]3[C@@H](O)[C@H]12 [Methacycline HCl] | 108.4 ± 0.2%
O=C(Nc1nc2cccc(-c3ccc(CN4CCS(=O)(=O)CC4)cc3)n2n1)C1CC1 [Filgotinib (GLPG0634)] | 93.7 ± 8.6%
CNC[C@H](O)c1ccc(O)c(O)c1 [Epinephrine Bitartrate] | 127 ± 6.3%
CCN1CCN(Cc2ccc(Nc3ncc(F)c(-c4cc(F)c5nc(C)n(C(C)C)c5c4)n3)nc2)CC1 [Abemaciclib] | 65.2 ± 4.2%
CN(CCOc1ccc(CC2SC(=O)NC2=O)cc1)c1ccccn1 (stereo not given) [Rosiglitazone] | 101 ± 3.3%
COc1cccc2c1C(=O)c1c(O)c3c(c(O)c1C2=O)C[C@@](O)(C(C)=O)C[C@@H]3O[C@H]1C[C@H](N)[C@H](O)[C@H](C)O1 [Daunorubicin HCl] | -1.33 ± 0.2%
